Results: PubChem BioAssay (NCI)
The panel holds about 79,000 compounds, 15% with a hit somewhere; the sample as a whole holds those more often. Unmarked numbers belong to inactive results. Activity calls are given as the source filed them. Cut-off read from the data, not from the text of the source: active = growth inhibition above about 70%; inactive = the rest.

Assay: NCI Yeast Anticancer Drug Screen. Data for the rad18 strain (AID 177)
Details: S. cerevisiae rad18 mutant growth inhibition, active compounds read high
Description: Growth inhibition of yeast strains with defined genetic alterations is measured as a screen for potential anti-cancer activity. Selected strains with alterations in DNA damage repair or cell cycle control were exposed to compounds and growth inhibition was measured relative to vehicle treated controls. The strain used in this assay is rad18

SMILES | growth inhibition (at 1.2 µM) | growth inhibition (at 3.7 µM) | growth inhibition (at 11.0 µM) | growth inhibition (at 33.0 µM) | growth inhibition (at 100.0 µM)
CN(C)CCNCCCNc1c2ccccc2nc2cccc([N+](=O)[O-])c12 | 88% (active) | 94% (active) | 96% (active) | 96% (active) | 96% (active)
Cc1cccc(C)c1NC(=O)C(C#N)C1=C(Cl)C(=O)c2ccccc2C1=O (stereo not given) | -32% | -1% | 92% (active) | 97% (active) | 96% (active)
CCN(CC)CCNc1ccc2ncn3c4ccc(O)cc4c(=O)c1c23 | 0% | -4% | -11% | -8% | -14%
Cc1ccc(NC(=O)CCC(=O)C(C)C(=O)c2ccccc2)c(C)c1 (stereo not given) | -1% | -1% | -1% | -3% | -1%
CCCCCCCCCCCCCCN | -3% | 4% | 5% | 24% | 98% (active)
O=S(=O)(c1ccccc1)N1CN2CN(C1)CN(S(=O)(=O)c1ccccc1)C2 | -18% | -14% | -19% | -27% | -36%
O=C(NOC(=O)c1ccc([N+](=O)[O-])cc1)c1ccc(Cl)cc1 | -11% | 2% | 43% | 90% (active) | 96% (active)
CCN(CC)CCNc1ccc2nc(C)n3c4ccc(OC)cc4c(=O)c1c23 | 34% | 41% | 57% | 66% | 74% (active)
